Experimental findings from PubChem BioAssay (NCI) are described below.

Each structure is given as a SMILES string. The panel holds about 83,000 compounds, 20% with a hit somewhere; the sample as a whole holds those more often.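 Step 1: grow cells in 96-well plates. Step 2: add test compound at a single concentration. Step 3: incubate 48 h. Step 4: record percent growth.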 The source made the active and inactive calls. Rule for the calls: active = growth percent below 10; inactive = the rest.

The test system of the assay is HL-60(TB) leukemia. The experiment in a line: NCI-60 one-dose screen, 48 h (100 = growth as untreated, 0 = no growth, -100 = all killed). The following applies: 10 µM unless noted.
In the case of `CCc1ccccc1NC(=O)c1sc2nc3c(cc2c1N)C(=O)CCC3`, the growth was -10.3% (active).
The same measure for `CS(=O)(=O)Nc1cc(-c2ccc3ncnc(Nc4ccc5c(cnn5Cc5ccc(F)cc5)c4)c3c2)cnc1Cl`: 23% (inactive).
The same measure for `CCc1ccc(C2=C/C(=C/c3ccc(Cl)cc3)C(=O)N2CCc2ccc(S(N)(=O)=O)cc2)cc1`: -18.9% (active).
The same measure for `CSc1nn(-c2ccccc2)c2ncnc(Oc3ccccc3)c12`: 109% (inactive).
In the case of `Nc1nc(N)c2nc3c(nc2n1)CCCCCCCCCC3`, the growth was 33.4% (inactive).
As for `COc1cc(CSc2nc3ccc(C)cc3c(=O)n2-c2ccccc2)cc(OC)c1OC`, the growth is 12.2% (inactive).
The same measure for `COc1cc(C2=NN(c3ccccc3)C(c3cccc(Nc4ccnc5cc(C(F)(F)F)ccc45)c3)C2)cc(OC)c1OC` (stereo not drawn): 94.8% (inactive); for `COc1ccc(/C=C(/C(=O)N2CCCCC2)c2cc(OC)c(OC)c(OC)c2)cc1`: -17.5% (active).
In the case of `O=C1N/C(=N/N=C(c2ccccc2)c2ccccc2)S/C1=C\c1ccc(Br)cc1`, the growth is 89.1% (inactive).
Take `O=c1c(/C=C/c2ccco2)nnc2sc(Nc3ccc(Cl)cc3)nn12`: the growth was 101% (inactive).
As to `CCc1nnc(NC(=O)c2nnn(-c3ccccc3)c2-c2ccco2)s1`, the growth was 79.9% (inactive).
The same measure for `CCC1C[N+]2=C(c3cc(OC)c(OC)cc3CC2)c2c1cc1n2CCc2cc(OC)c(OC)cc2-1` (stereo not drawn): 8.26% (active); for `C=C(C)[C@@H]1CC[C@]2(C(=O)NCCNCCNCCN)CC[C@]3(C)[C@H](CC[C@@H]4[C@@]5(C)CCC(=O)C(C)(C)[C@@H]5CC[C@]43C)[C@@H]12`: -35.6% [100 µM] (active).
